Only some compounds are listed: those with a hit (about 19% of all), similar ones and a draw of the others.
Marburg entry inh: Marburg virus entry inhibition. Marburg virus pseudotyped entry inhibition, cell reporter. Potency, µM (doses to about 37.8 µM), actives largely listed as inhibitors. 300,000 compounds, 1.8% hits. AID 540276; calls by dose curve; tested in HEK293 cells
Cycloheximide cs: counter-screen for Shiga toxin inhibitors: cycloheximide protein synthesis inhibition; cell reporter, cycloheximide protein synthesis inhibition counterscreen; max response, %; 300,000 compounds, 12% hits; AID 2314; in the data active = max response mostly above about 13%, no sharp cut-off; inactive = mostly below about 14%; also: read at 38.3 µM for the half of the compounds with a filed dose
Shiga toxin inh: inhibitors of Shiga toxin in Vero cells; Vero cells, Shiga toxin protein synthesis inhibition reporter; inhibition, % at 38.7 µM; 290,000 compounds, 9.2% hits; AID 2315; in the data active = inhibition mostly above about 28%, no sharp cut-off; inactive = mostly below about 43%
Lassa entry inh: blocks Lassa virus binding to or entry into cells | Lassa virus pseudotype entry inhibition, cell reporter | 300,000 compounds, 1.2% hits | Potency, µM (highest dose often 37.9 µM), usual class: inhibitors; calls by dose curve; tested in HEK293 cells; also: nearly all actives have a fitted effect of over 50% in size
Pf growth 96h: P. falciparum growth inhibition at 96 hours; P. falciparum luciferase reporter growth, 96 h; Potency, µM (series often up to 28.7 µM), hits mostly inhibitors; 320,000 compounds, 6.9% hits
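Erythrocytes infected with luciferase-expressing P. falciparum were dispensed at 2% hematocrit and 0.05% parasitemia (final), then incubated with compounds 96 hours at 37 C in 5% CO2. Luminescence after detection reagent addition reported growth.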
Pf growth 48h: inhibits P. falciparum growth in the first generation, 48 h; P. falciparum luciferase growth in erythrocytes, 48 h; Potency, µM (highest dose often 28.7 µM), hits mostly inhibitors; 310,000 compounds, 5.9% hits; AID 504832
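Compounds are pin-transferred into medium, infected erythrocytes (2% hematocrit, 0.1% parasitemia final) are added, and plates sit one parasite generation at 37 C in 5% CO2. Detection reagent is then added and luminescence measured.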
Each line names hits and unclear results; the compound was inactive in the other large screens. Unless noted, calls follow the shape of the dose curve; as a rule, active = well fitted inhibition curve with a large enough effect; inconclusive = small, poorly fitted or top-dose-only effect, or another doubt; inactive = no such curve, though single readings can be large or run the other way.

CCOc1cc(CN2CCN(CCc3ccccc3)C(CCO)C2)ccc1OC (stereo not drawn)	Marburg entry inh inconclusive, Lassa entry inh inconclusive, Pf growth 48h inconclusive
O=C(c1ccccc1)N1CCC(CC2CC(c3cccc(Br)c3)=NO2)(C(=O)NCC2CCCCC2)CC1 (stereo not drawn)	Pf growth 96h 5.2µM, Pf growth 48h inconclusive (no result: Marburg entry inh, Lassa entry inh)
Cc1ccc(NS(=O)(=O)c2ccc(C(=O)NCc3cccnc3)cc2)cc1	Cycloheximide cs 55, Shiga toxin inh 76, Pf growth 96h inconclusive
FC(F)Sc1ccc(NC(=S)NC2CCCCC2)cc1	Cycloheximide cs 31, Pf growth 96h inconclusive (no result: Pf growth 48h)
CN(C)C(/C=C/Nc1ccc(Br)cc1)=C(C#N)C#N	none
O=C(NCC1CCCO1)c1ccc(COc2ccccc2Br)cc1 (stereo not drawn)	Marburg entry inh inconclusive, Shiga toxin inh active, Lassa entry inh inconclusive
CCCn1c(SCC(=O)N2N=C3/C(=C/c4ccc(OC)cc4)CCCC3C2c2ccc(OC)cc2)n[nH]c1=O (stereo not drawn)	Marburg entry inh inconclusive, Lassa entry inh inconclusive, Pf growth 96h inconclusive, Pf growth 48h inconclusive
CCCn1c(SCC(=O)c2cc(OC)ccc2OC)nc2c1c(=O)n(C)c(=O)n2C	none
C#CCSc1nnc(-c2sc(-c3ccccc3)nc2C)n1C	Marburg entry inh inconclusive, Cycloheximide cs 18, Pf growth 96h inconclusive
O=S(=O)(NC1CCN(S(=O)(=O)c2c(F)cccc2F)CC1)c1ccc2c(c1)OCCO2	none (no result: Marburg entry inh, Lassa entry inh, Pf growth 96h, Pf growth 48h)
CCOC(=O)c1c(-c2ccccc2)cn2c(C)cc(C)nc12	Cycloheximide cs 35, Shiga toxin inh 71, Lassa entry inh inconclusive
CC(Sc1ccccc1)C(=O)NCC(c1ccco1)N1CCCCC1 (stereo not drawn)	Pf growth 96h inconclusive, Pf growth 48h inconclusive (no result: Cycloheximide cs, Shiga toxin inh)
CCc1ccc(NC(=O)CCc2ccc(CC)o2)cc1	Cycloheximide cs 14, Pf growth 96h inconclusive (no result: Shiga toxin inh)
COc1cccc(Cn2c(N)c(C#N)c3nc4ccccc4nc32)c1OC	Marburg entry inh inconclusive, Pf growth 96h 10.4µM, Pf growth 48h inconclusive
COC(=O)c1c(C)[nH]c(C(=O)COC(=O)Cn2cc(C(F)(F)F)ccc2=O)c1C	Marburg entry inh inconclusive (no result: Cycloheximide cs, Shiga toxin inh)
O=C(Nc1ccccc1)Oc1ccccc1N1CCOCC1	none
COCC(=O)N1CCC(Oc2ccc(C(=O)N(C)CCCC3CCCC3)cc2)CC1	Cycloheximide cs 22 (no result: Marburg entry inh, Lassa entry inh)
Cc1cccc(NC(=O)C(c2ccccc2Cl)N2CCOCC2)c1 (stereo not drawn)	Pf growth 96h 15µM, Pf growth 48h 12µM
CC(=O)Nc1cccc(C(=O)OC(C)C(=O)NC2CCCc3ccccc32)c1 (stereo not drawn)	none
N#Cc1ccc(COc2ccc(CCO)cc2-n2nc3ccccc3n2)cc1	Pf growth 96h inconclusive, Pf growth 48h inconclusive
COc1cc(C)ccc1OCc1cc(C(=O)N2CCC(c3ccc(F)cc3)C2)no1 (stereo not drawn)	Cycloheximide cs 58.1, Shiga toxin inh 113.4 (no result: Marburg entry inh, Lassa entry inh)
CN1CCN(C(=O)C(C(=O)c2ccc(F)cc2)n2ccccc2=O)CC1 (stereo not drawn)	Pf growth 96h 2.33µM
Brc1ccc(Cn2c(-c3ccc(Br)o3)nc3ccccc32)o1	Cycloheximide cs 18, Pf growth 96h inconclusive, Pf growth 48h inconclusive
O=S(=O)(Nc1cccc2cccnc12)c1ccccc1	Marburg entry inh inconclusive, Lassa entry inh inconclusive, Pf growth 48h 3.7µM
CN1/C(=C\C=N\NC(=O)c2ccc(O)cc2)C(C)(C)c2ccccc21	Marburg entry inh inconclusive, Lassa entry inh inconclusive, Pf growth 96h inconclusive
COC(=O)CCN1CCc2cc(N=Nc3ccc([N+](=O)[O-])cc3)ccc21	Marburg entry inh inconclusive, Cycloheximide cs 39
Cc1ccc(S(=O)(=O)N2CCOCC2)cc1C(=O)Nc1nc(-c2ccccn2)cs1	Marburg entry inh inconclusive (no result: Cycloheximide cs, Shiga toxin inh, Pf growth 96h, Pf growth 48h)
Nc1nonc1-n1nnc(C(=O)N/N=C/c2ccc(O)cc2)c1COc1ccc(F)cc1	none (no result: Marburg entry inh, Lassa entry inh)
CCc1ccc(Oc2cc(Cl)nc(N)n2)cc1	Marburg entry inh inconclusive, Cycloheximide cs 49.9, Shiga toxin inh 65.3
COc1ccc(/C=N/Nc2nonc2N)c(OC)c1	none (no result: Marburg entry inh, Lassa entry inh)
COc1ccc(S(=O)(=O)N(C)c2ccc(C(=O)N3CCCC3)cc2)cc1	Lassa entry inh inconclusive, Pf growth 96h inconclusive
c1ccc(-c2ncnc3ccccc23)cc1	none (no result: Cycloheximide cs, Shiga toxin inh, Pf growth 96h, Pf growth 48h)
COc1ccc([C@@H]2C[C@@H](c3ccccc3)Oc3cc(OC)cc(OC)c32)cc1	Pf growth 96h inconclusive, Pf growth 48h inconclusive (no result: Marburg entry inh, Lassa entry inh)
CCCSc1nn2c(=O)c3ccccc3nc2s1	Cycloheximide cs 39.2, Shiga toxin inh 66.1, Lassa entry inh inconclusive (no result: Pf growth 48h)
O=C(c1ccc(C(=O)N2CCCc3ccccc32)s1)N1CCCc2ccccc21	Marburg entry inh inconclusive, Pf growth 96h inconclusive
O=C(O)CCN1C(=O)c2ccccc2Sc2ncccc21	none (no result: Marburg entry inh, Lassa entry inh)
C[C@H](Cc1ccccc1)Nc1ncnc2c1ncn2[C@@H]1O[C@H](CO)[C@H](O)[C@H]1O	none (no result: Cycloheximide cs, Shiga toxin inh, Lassa entry inh, Pf growth 96h, Pf growth 48h)
CN(CC(=O)Nc1ccccc1C(F)(F)F)C(=O)c1cccc(-n2cccc2)c1	none (no result: Cycloheximide cs, Shiga toxin inh)
COc1ccc(NC(=O)CN2C(=O)COc3ccc(S(=O)(=O)N4CCCCCC4)cc32)cc1	Pf growth 96h 10µM (no result: Marburg entry inh)
Cc1ccc(CN(C)C(=O)c2cc(COc3ccc(F)cc3Cl)on2)o1	Cycloheximide cs 31, Shiga toxin inh 50, Pf growth 48h 0.093µM
Cc1cccc(OCC(=O)Nc2nnc(S(=O)(=O)N3CCCCCC3)s2)c1	Pf growth 96h 11.7µM (no result: Marburg entry inh)
COc1ccc2c(c1)c(C(=O)OCCN(C)C)c(C)n2C	none
O=C(CSc1ccc2nnc(-c3cccnc3)n2n1)N1CCc2ccccc21	Pf growth 96h inconclusive (no result: Lassa entry inh)
CC(C)c1ccc(NC(=O)CCNS(=O)(=O)c2cc(Br)cnc2N)cc1	none (no result: Marburg entry inh, Lassa entry inh)
CC(C(=O)Nc1ccc2c(c1)OCCO2)N(c1ccccc1)S(C)(=O)=O (stereo not drawn)	Pf growth 48h inconclusive (no result: Marburg entry inh, Lassa entry inh)
O=C(CC(=O)c1ccccc1)Nc1cc(C(F)(F)F)ccc1Cl	Cycloheximide cs 16.2
COC(=O)/C=C1/S/C(=N/NC(=O)c2ccc(Cl)cc2Cl)NC1=O	none
C/C(O)=c1/cnc2nc3ccccc3n2c1=O	none
N#Cc1c(-c2ccc(Cl)cc2)ccn2nc(C3CCCCC3)nc12	Cycloheximide cs 42 (no result: Pf growth 96h)
COc1cc(C=O)ccc1OCCSc1ccc(Cl)cc1	Cycloheximide cs 22.2, Shiga toxin inh 70.0
CCOC(=O)c1[nH]c(C)c(/C(O)=C2\C(=O)C(=O)N(CCCN(CC)CC)C2c2cccnc2)c1C (stereo not drawn)	none (no result: Cycloheximide cs, Shiga toxin inh, Pf growth 96h, Pf growth 48h)
COc1ccccc1/C=C\C=N\n1c(-c2ccc(Cl)cc2)n[nH]c1=S	Lassa entry inh 10µM, Pf growth 96h inconclusive
Cc1ccccc1OCC(=O)N/N=C1\CC(=O)CC(C)(C)C1	none
CCN1CCN(C(=S)NC(=O)/C=C/c2cccs2)CC1	none (no result: Marburg entry inh, Lassa entry inh)
CC(NC(=O)CCn1nc(-c2ccc(Cl)cc2)ccc1=O)c1ccccc1 (stereo not drawn)	Pf growth 96h inconclusive
O=C(CSc1nnnn1C1CCCC1)NCc1ccc2c(c1)OCO2	Pf growth 96h 10µM
C/C(=C\C(=O)c1ccccc1)NNC(=O)c1ccc(Cl)cc1	Cycloheximide cs 22, Lassa entry inh inconclusive (no result: Shiga toxin inh)
CCCCn1c(=O)c(C(=O)c2ccccc2)nc2ccccc21	none
CC(C)c1ccc(NC(=O)CCNS(=O)(=O)c2cccc3nsnc23)cc1	none (no result: Pf growth 96h)
COc1cc(-c2nc(-c3ccc4c(c3)-c3ccccc3S4(=O)=O)c(-c3ccccc3)[nH]2)cc(OC)c1O	Marburg entry inh inconclusive, Cycloheximide cs 22, Lassa entry inh inconclusive (no result: Pf growth 96h, Pf growth 48h)

Screens as filed in PubChem.
